Assay results as given in PubChem BioAssay AID504634 (The Scripps Research Institute Molecular Screening Center, 2011).
Screen size: about 340,000 compounds; about 280 (0.082%) were called active. Rule as the data show it: active = inhibition mostly above about 23% (no sharp cut-off); inactive = mostly below about 18%. The entries come from a sample that favours actives as a whole.

Each compound was assayed against 5-hydroxytryptamine receptor 5A (Homo sapiens) (UniProt P47898) (assay: HTR5A inverse agonists in luminescence cell assay, primary screen, counter-screen for OPRM1-OPRD1 heterodimer inverse agonist project, full-deck HTS (AID 504634;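 also: 0% = cells with DMSO and 100% = no-cell wells with DMSO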)). Conditions: HTR5A cell line, inverse agonism, at 9.3 µM, hits give high values.
Chain of 5-hydroxytryptamine receptor 5A (Homo sapiens) (P47898 whole entry, looked up): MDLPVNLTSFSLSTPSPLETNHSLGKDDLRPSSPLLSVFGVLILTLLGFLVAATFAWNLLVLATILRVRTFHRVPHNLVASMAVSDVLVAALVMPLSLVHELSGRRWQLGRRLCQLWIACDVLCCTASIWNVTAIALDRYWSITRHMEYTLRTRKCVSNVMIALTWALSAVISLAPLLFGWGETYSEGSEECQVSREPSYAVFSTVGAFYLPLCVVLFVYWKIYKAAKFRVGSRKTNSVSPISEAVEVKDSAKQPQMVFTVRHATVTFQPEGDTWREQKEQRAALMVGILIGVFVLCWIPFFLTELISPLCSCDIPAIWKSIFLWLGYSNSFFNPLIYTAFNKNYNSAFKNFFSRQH

SMILES	inhibition
O=S(=O)(NC1CCCCC1N1CCC(O)CC1)c1ccc(Cl)cc1 (stereo not given)	-6.29% (inactive)
O=C(NCc1ccc(F)cc1)C1CCC(CNc2c(N3CCOCC3)c(=O)c2=O)CC1 (stereo not given)	4.62% (inactive)
C=C1CCN([C@@H](Cc2ccccc2)C(=O)N2CCOCC2)S(=O)(=O)c2ccccc21	-14.5% (inactive)
Cc1noc(C)c1-c1nc(CSc2ccc(Cl)cc2)no1	-15% (inactive)
N#CC1(C#N)C(C(=O)C23CC4CC(CC(C4)C2)C3)C12CCOCC2 (stereo not given)	20.3% (inactive)
Nc1scc(-c2ccncc2)c1Cl	4.78% (inactive)
COc1ccc(C#Cc2c(-c3ccc(OC)cc3)oc3ccc(-c4ccc5c(c4)OCO5)cc23)cc1	5.51% (inactive)
Cc1cc(-c2nc(C)c(-c3nnc(SCC(=O)Nc4ccccc4)n3C)s2)no1	0.1% (inactive)
COCCCNS(=O)(=O)c1cccc(S(=O)(=O)c2cccc(S(=O)(=O)NCCCOC)c2)c1	-5.56% (inactive)
CCc1ccc(NC(=O)CCNS(=O)(=O)c2cccs2)cc1	-3.72% (inactive)
Cc1cc(C)n(-c2ccc(Cl)c(C(=O)O)n2)n1	39.8% (active)
CC(NC(=O)CNC(=O)Cc1cccc2ccccc12)c1ccc(S(N)(=O)=O)cc1 (stereo not given)	2.43% (inactive)
Cc1noc(C)c1COc1cccc(C(=O)Nc2cccnc2)c1	22.3% (active)
Cc1cccc(N2CC(C)Cn3c2nc2c3c(=O)n(CC(=O)OCc3ccccc3)c(=O)n2C)c1 (stereo not given)	-8.01% (inactive)
CCNC(=S)N1CCN(S(=O)(=O)c2ccc(Cl)s2)CC1	2.35% (inactive)
CCOC(=O)N1CCC(NC(=O)C(NS(=O)(=O)c2ccc3c(c2)CCN3C(=O)CC)C(C)C)CC1 (stereo not given)	-32.3% (inactive)
Cc1cc(C)cc(C(=O)NC(CC(N)=O)c2ccc(N3CCC(N4CCCCC4)CC3)c([N+](=O)[O-])c2)c1 (stereo not given)	-1.31% (inactive)
Cc1cc(-c2ccc(S(=O)(=O)N3CCN(c4cccc(C(F)(F)F)c4)CC3)s2)on1	-11.3% (inactive)
Cc1ccc(NC(=O)CSc2nc(=O)n(CCN(C)C)c3c2CCCC3)c(C)c1	8.38% (inactive)
CCCCn1c(N)c(N2CCOCC2)c(=O)n(CC(=O)NCCc2ccccc2)c1=O	-7.42% (inactive)
C=CCn1c(SCC(=O)NC(=O)Cc2ccccc2)nc2ccccc2c1=O	4.86% (inactive)
Cc1c(CNCCc2ccccc2)c(C(=O)O)c(C)n1-c1ccccc1	10.6% (inactive)
CN(C(=O)COC(=O)CCCc1c[nH]c2ccccc12)c1c(N)n(Cc2ccccc2)c(=O)[nH]c1=O	20.6% (inactive)

SMILES	inhibition
Cc1cc(OC(=O)c2ccccc2Cl)ccc1N1C(=O)CCC1=O	11.2% (inactive)
CC[C@H](C)[C@@H](C(=O)N1CCNCC1)n1cc([C@@H](N)Cc2ccc(O)cc2)nn1	-7.48% (inactive)
CCNS(=O)(=O)c1ccc(CCC(=O)N2CCN(c3ccc(OC)cc3)CC2)cc1	8.47% (inactive)
O=C(NCCC1CCCCN1S(=O)(=O)c1ccccc1)C(=O)NCC1CCCO1 (stereo not given)	-11.3% (inactive)
Cc1cccn2c(=O)c(C=O)c(Nc3ccc(S(N)(=O)=O)cc3)nc12	-18.2% (inactive)
CC(C)CCNC(=O)C(C)N(C(=O)Cn1nnc(-c2ccc(F)cc2)n1)C1CCCC1 (stereo not given)	-27.5% (inactive)
CCOc1ccc(NC(=O)CC(Cc2ccc(Cl)cc2)C(=O)O)cc1 (stereo not given)	11.4% (inactive)
O=P(O)(CP(=O)(c1ccccc1)c1ccccc1)c1ccccc1	4.79% (inactive)
COc1ccc(N2CC(C)Cn3c2nc2c3c(=O)n(Cc3ccccc3F)c(=O)n2C)c(OC)c1 (stereo not given)	6.23% (inactive)
COc1ccc(/C=C/C(=O)c2cc(Br)ccc(=O)c2O)cc1	-37% (inactive)
COc1ccc(CN2CCCC(C(=O)N3CCCCC3)C2)cc1 (stereo not given)	-7.55% (inactive)
CC(=O)CCS(=O)(=O)c1ccc(C)c(C)c1	6.1% (inactive)
CCn1c(SCC(=O)N(C)C2CCS(=O)(=O)C2)nnc1-c1cccs1 (stereo not given)	-22.6% (inactive)
Cc1noc(C)c1COc1ccc(C(=O)NCCOc2ccccc2)cc1	-0.9% (inactive)
CCOC(=O)NC(=O)C(=CNc1cccc(OC)c1)C(=O)NC(=O)OCC	34% (active)
CSCCC(NC(=O)COc1ccccc1)C(=O)OCCOc1ccc(Br)cc1 (stereo not given)	-4.54% (inactive)
O=C(CCCOc1ccccc1)NNC(=O)c1ccc(Cl)cc1	-22.2% (inactive)
Cc1nc(N)c(Br)c(C)c1Br	-6.08% (inactive)
COc1ccc(N(CC(=O)NC2CCCCC2)S(=O)(=O)c2c(C)[nH]c(=O)[nH]c2=O)cc1	1.68% (inactive)
CCOC(=O)C1CCN(C(=O)Nc2cccc(OC)c2)CC1	17.6% (inactive)
CC1(c2nnc(Cc3ccccc3)o2)CC(c2ccccc2F)=NO1 (stereo not given)	-30.2% (inactive)
CCCCCCCC1(C)NC(=O)N(CC(=O)Nc2cc(C)on2)C1=O (stereo not given)	-14.9% (inactive)
O=C(NC(=S)Nc1cc(C(F)(F)F)ccc1N1CCOCC1)c1ccc(-c2cccc(Cl)c2)o1	12.2% (inactive)

SMILES	inhibition
CCCC(=O)N1CCN(c2nnc(-c3ccc(C)cc3)c3ccccc23)CC1	-8.96% (inactive)
COc1cc(C(=O)NNC(=O)CN2C(=O)NC3(CCCC3)C2=O)cc(OC)c1OC	5.64% (inactive)
Cc1c(C(=O)NCCN2C(=O)S/C(=C\c3cccs3)C2=O)cccc1[N+](=O)[O-]	-12.1% (inactive)
CN(CCc1ccccc1)C(=O)c1cccc(NC(=O)Cc2ccc([N+](=O)[O-])cc2)c1	-40.2% (inactive)
O=C(NCCS(=O)(=O)N1CCN(c2ccc(F)cc2)CC1)c1ccc2c(c1)OCO2	9.72% (inactive)
CC(=O)c1ccc(Oc2cc(C)nc(-n3nc(C)cc3C)n2)cc1	6.21% (inactive)
CCOc1ccc(CCNC(=O)CN2C(=O)NC3(CCc4ccccc43)C2=O)cc1OCC (stereo not given)	16.7% (inactive)
Cc1ccc(S(=O)(=O)NCC(C)NS(C)(=O)=O)cc1 (stereo not given)	-0.41% (inactive)
Cc1cc(C)n(-c2ccc3nncn3n2)n1	5.02% (inactive)
NS(=O)(=O)c1ccc(CCNC(=O)c2ccc(Cl)c(S(=O)(=O)N3CCCCCC3)c2)cc1	-7.96% (inactive)
CC1CCCN(c2ccc(C(=O)NCCc3ccccc3)cn2)C1 (stereo not given)	-15.3% (inactive)
Cc1[nH]c2ccccc2c1C(=O)COC(=O)c1c(-c2ccccc2)noc1C	-12.9% (inactive)
COC(=O)C1CCCCN1C(=O)c1ccc(OC2CCN(C(C)=O)CC2)c(OC)c1 (stereo not given)	-12.2% (inactive)
CN(C)c1ccc(/C=C/C(=O)c2ccc(C(C)(C)C)cc2)cc1[N+](=O)[O-]	-5.83% (inactive)
CC1(c2ccc3ccccc3c2)NC(=O)N(CC(N)=O)C1=O (stereo not given)	1.06% (inactive)
COc1ccc(NS(=O)(=O)c2cc(NC(=O)c3ccc(S(=O)(=O)N(C)C)cc3)ccc2N2CCOCC2)cc1	8.03% (inactive)
COCCn1c(SCC(=O)Nc2ccc3c(c2)CCC3)nc2ccccc2c1=O	4.39% (inactive)
CC(C)(C)c1ccc(S(=O)(=O)N2CCN(C(=O)c3ccc4c(c3)C(=O)N(Cc3ccncc3)C4=O)CC2)cc1	5.4% (inactive)
Cc1noc(C)c1NC(=O)Nc1ccc2c(c1)C(=O)N([C@H](C)CO)C[C@H](C)[C@@H](CN(C)C(=O)Nc1ccccc1)O2	-10% (inactive)
CC(C)Cn1cnc2c1c(=O)n(CC(O)c1ccccc1)c(=O)n2CC(C)C (stereo not given)	-27.9% (inactive)
CSc1cccc(NC(=O)C2CCCN2S(=O)(=O)c2ccc3c(c2)CCC(=O)N3)c1 (stereo not given)	-6.95% (inactive)
CSCCC(NC(=O)COc1ccccc1)C(=O)OCc1ccc(Cl)cc1 (stereo not given)	-5.68% (inactive)
CN(C(=O)CSc1nnc(Nc2ccccc2)s1)C1CCS(=O)(=O)C1 (stereo not given)	16.5% (inactive)

SMILES	inhibition
CCOC(=O)c1cn(CC)c2cc(F)c(F)cc2c1=O	-4.15% (inactive)
CC1(C)CC(=O)C(C2c3ccccc3S(=O)(=O)c3ccccc32)C(=O)C1	-6.15% (inactive)
CCc1ccc(CCC(=O)Nc2ccc(S(N)(=O)=O)cc2)o1	-4.51% (inactive)
CC(=O)N1CCN(c2ccc(NCc3ccc(C(C)C)cc3)cc2)CC1	-28.6% (inactive)
O=C(CSc1nnc2ccc(-c3ccncc3)nn12)N1CCCCC1	-11.3% (inactive)
COc1ccc(S(=O)(=O)N2CCc3ccccc32)cc1C(=O)Nc1cc(S(C)(=O)=O)ccc1Cl	-6.04% (inactive)
Cc1cccc(C(=O)OC(C)CN2CCCC2)c1 (stereo not given)	-16.4% (inactive)
CSCCC(NC(=O)COc1ccccc1)C(=O)OCC(=O)c1cc2ccccc2o1 (stereo not given)	33.3% (active)
CCc1nc2ccccc2n(CCOCCOCCn2c(=O)c(CC)nc3ccccc32)c1=O	-0.84% (inactive)
COc1ccc(/C=N/OCc2ccccc2C#N)c(OC)c1	-3.2% (inactive)
O=C(NNc1cc(Cl)cc(Cl)c1)c1c(F)cccc1Cl	5.05% (inactive)
Cn1cnc(C(F)(F)F)c1-c1ccc([N+](=O)[O-])cc1	8.1% (inactive)
O=C(COc1ccccc1F)NNC(=O)c1ccc(N2CCCCC2)c([N+](=O)[O-])c1	7.26% (inactive)
O=[N+]([O-])/C=C/c1ccc2c(ccn2Cc2ccccc2)c1	29.1% (inactive)
COc1cc(C(=S)N2CCOCC2)cc(OC)c1OC(=O)c1cc([N+](=O)[O-])c(C)c([N+](=O)[O-])c1	-9.45% (inactive)
CCCCNC(=O)C1CCC(=O)N1CCc1ccccc1 (stereo not given)	4.38% (inactive)
S=C(Nc1ccc(Br)cc1Cl)N1CCC2(CC1)OCCO2	2.4% (inactive)
COC(=O)N1CN(C(=O)OC)CN(C(=O)OC)C1	-11.4% (inactive)
COc1cccc(NC(=O)COC(=O)CCOc2ccccc2OC)c1	-27.4% (inactive)
COc1ccc(S(=O)(=O)N2CCSCC2)cc1	16.4% (inactive)
O=c1nc(NO)ccn1C1CCCO1 (stereo not given)	1.3% (inactive)
